IDE act – IDE (human) activation, cell-based. activation, % at 5.96 µM. HEK cells, FAbeta-B cleavage, fluorescence polarization; 0% vehicle, 100% cell-free pure enzyme wells. actives 0.073% (n = 340,000). P14735;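 active = activation above the mean of all tested compounds plus 3 SD, set per screening campaign, cut at about 17% in these data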
ANO1 block – inhibitors of mouse TMEM16A calcium-activated chloride channel. AID 588511. normalized B-score (activity score, 25-100; higher = stronger inhibition) at 10 µM. HEK293 TMEM16A/YFP iodide influx fluorescence, ionomycin. Q8BHY3. actives 1.2% (n = 310,000);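 active = ratio plate-corrected score three or more library SD toward inhibition, starting fluorescence score within five deviations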;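 also: score derived from kinetic fluorescence span divided by baseline fluorescence per well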
CHT allo act – allosterically activates the human high affinity choline transporter. CHT-expressing cells, membrane potential dye, choline EC20; active compounds read high; LV-AA mutant CHT in HEK293 cells. B-score at 10 µM. actives 0.49% (n = 310,000). AID 488977;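 active = initial fluorescence not abnormally high and integrated response B-score, plate-corrected, over 3 SD above library mean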
TMEM16A act – mouse TMEM16A channel activation, primary screen; B-score at 10 µM; actives 0.3% (n = 340,000); HEK293 TMEM16A/YFP-H148Q/I152L, iodide quench fluorescence; active compounds read low; AID 623877;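 active = fluorescence-ratio B-score plate-corrected deviation score at least 3 library SD below zero, with starting fluorescence score within 5 deviations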;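 also: channel opened by trigger with iodide after compound preincubation; score built on the fluorescence ratio of max minus min over baseline; more negative score means more quench and so TMEM16A activation or potentiation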
IDE cell inh – cellular human IDE inhibition | inhibition, % at 5.59 µM | actives 0.41% (n = 320,000) | P14735 | HEK cells, FAbetaB cleavage, fluorescence polarization | AID 434962;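 active = percent inhibition above the average of all tested compounds plus 3 SD, set per screening campaign, cut at about 16% in these data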;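 also: IDE supplied by intact live HEK cells; FP after avidin binding of uncleaved biotin substrate so inhibition keeps polarization high; 0% = DMSO wells and 100% = 60 µM reference IDE inhibitor Ii1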
CHT inh – inhibitors of human choline transporter CHT; Q9GZV3; CHT-expressing cells, membrane potential dye, choline response; active compounds read low; B-score at 10 µM; actives 0.86% (n = 310,000); AID 488975;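 active = B-score over 3 SD under the library average, and starting fluorescence ratio not unusually high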;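 also: choline stimulus applied at its EC90 after an EC20 pre-addition; B-score computed on integrated fluorescence ratio after choline addition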
TMEM16A reconf – re-confirmation of mouse TMEM16A chloride channel inhibitors. shares compounds with ANO1 block. HEK293 TMEM16A/YFP-H148Q, iodide quench fluorescence; ionomycin added to raise cell calcium. AID 652189. inhibition, % at 10 µM. actives 39% (n = 2,300);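 active = mean duplicate percent inhibition, scaled so buffer wells are 0 and the reference blocker 100, over three buffer SD above buffer mean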
HEK293 Ca mobil – counter-screen for TMEM16A inhibitors: effect on calcium mobilization; shares compounds with ANO1 block; TMEM16A/YFP HEK293, Fluo4 calcium mobilization; calcium response (% of ionomycin), % at 10 µM; actives 2% (n = 2,300); AID 652231;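 active = duplicate-averaged calcium signal over 20% of the ionomycin maximum, relative to buffer baseline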;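 also: each well's signal is peak minus trough fluorescence divided by its pre-addition baseline; 0% = buffer wells and 100% = ionomycin wells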
Parental YFP cnt – acts in parental YFP-HEK293 cells lacking TMEM16A, counter-screen; shares compounds with ANO1 block; iodide YFP quench, ionomycin; YFP ratio F(max-min)/F0 at 10 µM; 2,300 tested, under 10 active;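 active = yellow fluorescent protein signal ratio exceeding the buffer control mean by over 5 SD of those controls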;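 also: ratio is mean of duplicate wells from kinetic YFP trace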
ClC-1 inh – rat ClC-1 inhibition, TMEM16A specificity screen | ratio percent, % at 10 µM | CHO ClC-1-YFP, iodide influx fluorescence quench; iodide control reads 0, buffer control 100 | shares compounds with ANO1 block | 2,300 tested, under 10 active;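 active = duplicate-mean ratio percent above the mean of iodide-only control wells, which defines zero, plus 5 of their SD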;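 also: higher percent means stronger block of ClC-1 iodide influx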
Numbers without * were called inactive. Rows were chosen to be rich in hits. Some 2.7% of all compounds tested hit in one or more screens of this group.

How did CC(=O)c1cn(Cc2ccccc2C#N)c2ccccc12 do in these assays?
IDE act: -0.1; ANO1 block: 25*; CHT allo act: inactive; TMEM16A act: inactive; IDE cell inh: 2.0; CHT inh: inactive; TMEM16A reconf: inactive; HEK293 Ca mobil: inactive; Parental YFP cnt: -0.98; ClC-1 inh: -20.0

How did O=C(c1ccc(C(F)(F)F)cc1)C1CCCN(Cc2ccncc2)C1 (stereo not drawn) do in these assays?
IDE act: 4.0; ANO1 block: 25*; CHT allo act: inactive; TMEM16A act: inactive; IDE cell inh: 1.5; CHT inh: inactive; TMEM16A reconf: inactive; HEK293 Ca mobil: inactive; Parental YFP cnt: -1.08; ClC-1 inh: -10.5

What do the screens show for `COc1cccc(N(C(C)=O)C2=NCCCS2)c1`?
IDE act: -1.1; ANO1 block: inactive; CHT allo act: inactive; TMEM16A act: inactive; IDE cell inh: 3.4; CHT inh: inactive

What do the screens show for `CC(C)C(=O)c1cn(Cc2ccccc2C#N)c2ccccc12`?
IDE act: -0.8; ANO1 block: inactive; CHT allo act: inactive; TMEM16A act: inactive; IDE cell inh: -1.0; CHT inh: inactive

Results for Oc1cc(Cl)ccc1Oc1ccc(Cl)cc1Cl ?
IDE act: 3.8; ANO1 block: 100*; CHT allo act: inactive; TMEM16A act: inactive; IDE cell inh: 3.6; CHT inh: -5.02*; TMEM16A reconf: 69.5%*; HEK293 Ca mobil: inactive; Parental YFP cnt: -0.956; ClC-1 inh: -19.0

Results for CCOC(=O)C(O)(c1ccc(NC(=S)NC(=O)c2ccc(Cl)cc2Cl)c(C)c1)C(F)(F)F (stereo not drawn) ?
IDE act: -2.4; ANO1 block: 25*; CHT allo act: inactive; TMEM16A act: inactive; IDE cell inh: 3.5; CHT inh: inactive; TMEM16A reconf: 53.5%*; HEK293 Ca mobil: inactive; Parental YFP cnt: -0.823; ClC-1 inh: -5.5

How did O=C(O)COc1ccc(Cl)cc1Cl do in these assays?
IDE act: -2.6; ANO1 block: inactive; CHT allo act: inactive; TMEM16A act: inactive; IDE cell inh: -2.9; CHT inh: inactive

Screening results: PubChem BioAssay, several laboratories
